The text below walks through data of PubChem BioAssay (NCI).

Some test systems named below: NCI-H23 lung; NCI-H226 lung; NCI-H322M lung; HOP-62 NSCLC; NCI-H460 lung; A549/ATCC NSCLC; 786-0 renal; COLO 205 colon; DU-145 prostate; K-562 leukemia; MALME-3M melanoma; MDA-MB-231 breast; RXF 393 renal; SF-268 CNS; UACC-257 melanoma; M14 melanoma; SF-295 CNS; SF-539 CNS.
Experiment in all cases: NCI-60 one-dose screen, 48 h (100 = growth as untreated, 0 = no growth, -100 = all killed)
Holding throughout (settings): 10 µM unless noted

The panel holds about 83,000 compounds, 20% with a hit somewhere; the sample as a whole holds those more often.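 Step 1: grow cells in 96-well plates. Step 2: add test compound at a single concentration. Step 3: incubate 48 h. Step 4: record percent growth.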 Unmarked numbers belong to inactive results. The source made the active and inactive calls. Rule for the calls: active = growth percent below 10; inactive = the rest.

Turning to `O=C1C=C(OCC=C(C(F)(F)F)C(F)(F)F)c2ccccc2C1=O`, the growth in the experiment with NCI-H23 lung is 19.1%; in the experiment with NCI-H226 lung, 14.7%; with NCI-H322M lung, 90.5%; in the experiment with HOP-62 NSCLC it was 66.6%; in the experiment on NCI-H460 lung it was 59%; in the experiment on A549/ATCC NSCLC it was 82.9%. Besides, the growth in the experiment with 786-0 renal was -19.8% (active); in the experiment on COLO 205 colon, 52.7%; in the experiment with DU-145 prostate, -15% (active); in the experiment with K-562 leukemia, -15.5% (active); with MALME-3M melanoma, -34.8% (active); with MDA-MB-231 breast, 7.59% (active). For the same compound, the growth was -82.5% (active) in the experiment on RXF 393 renal, 0.611% (active) with SF-268 CNS, 45.8% in the experiment with UACC-257 melanoma and 26% in the experiment on M14 melanoma.

As to `COC(=O)c1cc(=O)nc(N/N=C/c2ccccc2O)s1`, the growth is 89% with NCI-H23 lung; 101% in the experiment on NCI-H226 lung; 67.2% in the experiment with NCI-H322M lung; 90.7% in the experiment with HOP-62 NSCLC; 94.5% with NCI-H460 lung; 94.4% in the experiment with A549/ATCC NSCLC. Further, the growth in the experiment with 786-0 renal is 95.1%; in the experiment on COLO 205 colon, 93%; in the experiment on DU-145 prostate, 111%; in the experiment on K-562 leukemia, 78.8%; with MALME-3M melanoma it was 82.5%; in the experiment with MDA-MB-231 breast it was 83.8%. The growth with RXF 393 renal is 99.7%; in the experiment on SF-268 CNS, 88.1%; in the experiment on SF-295 CNS, 81.4%; in the experiment with SF-539 CNS it was 106%; in the experiment on M14 melanoma, 95.2%.

`Cn1c2ccccc2c2ccccc21`: the growth is 99% in the experiment with NCI-H23 lung; 103% in the experiment on NCI-H226 lung; 94.9% with NCI-H322M lung; 90.8% in the experiment with HOP-62 NSCLC; 110% in the experiment on NCI-H460 lung; 108% with A549/ATCC NSCLC. Besides, the growth with 786-0 renal is 105%; with COLO 205 colon, 104%; with DU-145 prostate it was 106%; in the experiment with K-562 leukemia, 89.3%; in the experiment with MALME-3M melanoma it was 101%; with MDA-MB-231 breast, 108%. Also, the growth with RXF 393 renal is 111%; in the experiment on SF-268 CNS it was 103%; in the experiment with SF-539 CNS it was 108%; in the experiment with UACC-257 melanoma, 94.8%; with M14 melanoma, 99.3%.

`CC[N+](C)(C)N`: the growth in the experiment with NCI-H23 lung is 114%; in the experiment on NCI-H226 lung, 89.9%; in the experiment with NCI-H322M lung, 93.2%; in the experiment on HOP-62 NSCLC, 111%; in the experiment with NCI-H460 lung, 108%; in the experiment with A549/ATCC NSCLC it was 105%. Besides, the growth in the experiment on 786-0 renal is 100%; in the experiment with COLO 205 colon, 112%; with DU-145 prostate, 118%; in the experiment with K-562 leukemia it was 103%; in the experiment with MALME-3M melanoma, 112%; with MDA-MB-231 breast, 106%. The growth in the experiment on RXF 393 renal was 94.3%; with SF-268 CNS it was 110%; in the experiment on SF-295 CNS, 104%; with SF-539 CNS it was 109%; in the experiment on UACC-257 melanoma, 110%; with M14 melanoma, 107%.

Turning to `CC(O)c1cc[cH-]c1.[Fe+2].c1cc[cH-]c1` (configuration not stated), the growth in the experiment with NCI-H23 lung is 102%; in the experiment on NCI-H226 lung it was 91.2%; with NCI-H322M lung, 92.6%; in the experiment with HOP-62 NSCLC, 99.4%; in the experiment with NCI-H460 lung it was 114%; with A549/ATCC NSCLC, 101%. In addition, the growth is 97.2% in the experiment with 786-0 renal; 108% in the experiment with COLO 205 colon; 108% in the experiment with DU-145 prostate; 102% in the experiment with K-562 leukemia; 102% with MALME-3M melanoma; 110% in the experiment with MDA-MB-231 breast. Also, the growth with RXF 393 renal was 95.6%; in the experiment with SF-268 CNS it was 108%; with SF-295 CNS, 98.8%; in the experiment with SF-539 CNS it was 97%; in the experiment with UACC-257 melanoma, 96.9%; in the experiment on M14 melanoma, 95.6%.

In the case of `CSc1nc(N)n2nccc2n1`, the growth in the experiment on NCI-H23 lung was 107%; in the experiment on NCI-H226 lung, 83.9%; in the experiment with NCI-H322M lung, 102%; in the experiment with HOP-62 NSCLC it was 89.6%; with NCI-H460 lung it was 104%; with A549/ATCC NSCLC, 102%. The growth is 97.2% with 786-0 renal; 105% in the experiment on COLO 205 colon; 117% in the experiment on DU-145 prostate; 96.6% in the experiment on K-562 leukemia; 95.3% in the experiment with MALME-3M melanoma; 100% in the experiment on MDA-MB-231 breast. Moreover, the growth with RXF 393 renal was 112%; in the experiment on SF-268 CNS, 118%; in the experiment with SF-295 CNS it was 95.7%; with M14 melanoma it was 101%.

On to `COC(=O)C(C(=O)OC)C(Br)C(Br)C(Br)c1ccccc1` (configuration not stated), for which the growth with NCI-H23 lung is 108%; in the experiment on NCI-H226 lung it was 96.5%; in the experiment on NCI-H322M lung, 113%; with HOP-62 NSCLC it was 144%; in the experiment with NCI-H460 lung it was 108%; with A549/ATCC NSCLC it was 96%. Besides, the growth was 96.3% in the experiment with 786-0 renal; 71.2% in the experiment on COLO 205 colon; 89.5% in the experiment on DU-145 prostate; 24.8% in the experiment with K-562 leukemia; 101% with MALME-3M melanoma; 117% in the experiment on MDA-MB-231 breast. For the same compound, the growth was 57.5% in the experiment with RXF 393 renal; 99.2% in the experiment on SF-268 CNS; 98% in the experiment on SF-539 CNS; 82.7% with UACC-257 melanoma; 104% in the experiment on M14 melanoma.

In the case of `CCn1cnc(C[C@H](NC(=O)[C@@H](NC(=O)Nc2cc(C(F)(F)F)cc(C(F)(F)F)c2)C(C)C)C(=O)OC)c1`, the growth in the experiment with NCI-H23 lung was -78.8% [100 µM] (active); in the experiment on NCI-H226 lung it was -55.6% [100 µM] (active); in the experiment on NCI-H322M lung, -95.9% [100 µM] (active); in the experiment with HOP-62 NSCLC, -97.9% [100 µM] (active); in the experiment with NCI-H460 lung, -43.2% [100 µM] (active); with A549/ATCC NSCLC, -71.4% [100 µM] (active). Besides, the growth in the experiment with 786-0 renal was -87.5% [100 µM] (active); in the experiment with COLO 205 colon it was -94.1% [100 µM] (active); with DU-145 prostate, -81.2% [100 µM] (active); in the experiment with K-562 leukemia it was -57.3% [100 µM] (active); in the experiment on MALME-3M melanoma, -90.5% [100 µM] (active); in the experiment on MDA-MB-231 breast it was -94.2% [100 µM] (active). Moreover, the growth was -86.2% [100 µM] (active) with RXF 393 renal; -68.4% [100 µM] (active) with SF-268 CNS; -96.3% [100 µM] (active) with SF-539 CNS; -95.1% [100 µM] (active) in the experiment with UACC-257 melanoma; -93.8% [100 µM] (active) with M14 melanoma.

Take `CCN(CC)CCOC(=O)c1cccnc1`: the growth in the experiment with NCI-H23 lung is 95.8%; in the experiment on NCI-H226 lung it was 90.3%; with NCI-H322M lung, 100%; in the experiment with HOP-62 NSCLC it was 94.6%; with NCI-H460 lung, 101%; in the experiment with 786-0 renal, 99.8%. The growth with COLO 205 colon is 119%; in the experiment with DU-145 prostate, 109%; in the experiment on K-562 leukemia, 92.7%; with MALME-3M melanoma, 91.3%; in the experiment on MDA-MB-231 breast, 105%; in the experiment with RXF 393 renal, 103%. Besides, the growth is 102% in the experiment on SF-268 CNS, 101% in the experiment on SF-295 CNS, 102% with SF-539 CNS and 102% in the experiment with M14 melanoma.
